Source: PubChem BioAssay (National Center for Advancing Translational Sciences (NCATS))
Only some compounds are listed: those with a hit (about 2% of all), similar ones and a draw of the others.
IDH1 R132H inh – human IDH1 R132H inhibition; IDH1-R132H enzyme, NADPH consumption, diaphorase/resazurin fluorescence; Potency, µM (doses to about 76.6 µM), hits mostly inhibitors; hit rate 0.093% among 390,000; O75874; further: nearly all actives have a fitted effect of over 65% in size
Target sequence (O75874 whole entry R132H, stated change not applied): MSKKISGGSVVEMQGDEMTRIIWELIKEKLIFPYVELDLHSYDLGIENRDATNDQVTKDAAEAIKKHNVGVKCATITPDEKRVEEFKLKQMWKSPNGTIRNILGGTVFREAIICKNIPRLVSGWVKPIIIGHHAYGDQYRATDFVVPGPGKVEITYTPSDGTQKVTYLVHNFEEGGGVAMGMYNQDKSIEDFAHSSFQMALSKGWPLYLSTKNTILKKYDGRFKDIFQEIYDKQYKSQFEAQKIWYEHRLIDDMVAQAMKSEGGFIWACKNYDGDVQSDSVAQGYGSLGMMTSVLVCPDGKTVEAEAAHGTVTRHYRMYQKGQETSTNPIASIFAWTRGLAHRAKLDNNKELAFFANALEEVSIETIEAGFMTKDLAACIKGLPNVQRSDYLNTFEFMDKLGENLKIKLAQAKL
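IDH1-R132H (0.5 ug/mL) preincubated 30 min with compound, then NADPH (0.016 mM) and alpha-KG (2 mM) added; 80 min at RT, pH 7.5. Remaining NADPH coupled via diaphorase/resazurin to fluorescence (540/590 nm); concentration-response curves normalized to no-enzyme control.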
TDP43 rescue – rescues yeast growth from TDP-43 toxicity. TDP-43 expressing yeast growth rescue, BacTiter-Glo, 24 h. Potency, µM (series often up to 46.1 µM), hits mostly activators. hit rate 1.8% among 410,000. AID 652104; further: nearly all actives have a fitted effect of over 50% in size
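Galactose-induced TDP-43 yeast, OD600=0.02, compound pinned; 24 hr, 30 deg C; BacTiter-Glo luminescence for growth. Inhibitors of TDP-43 toxicity read as activators.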
FUS suppressor – FUS proteinopathy suppression in yeast | hit rate 0.24% among 390,000 | Potency, µM (titrated, usually from 76.6 µM), actives largely listed as activators | S. cerevisiae FUS-expressing, growth rescue, OD600, 24 h; further: nearly all actives have a fitted effect of over 55% in size
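Galactose (2%) drives FUS expression in yeast precultured in raffinose; seeding density OD 0.005. Test compounds incubated 24hr at 30C and 99% humidity before absorbance at 600 nm was measured.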
LDHA block – LDHA (human) enzyme inhibition | purified LDHA, NADH/diaphorase-resazurin fluorescence; active compounds read low | AID 1347041 | hit rate 0.15% among 480,000 | P00338 | activity change, % (values are at about 110 or 230 µM); in the data active means activity change below about -30%; inconclusive means mostly about -25% to -30%
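Human LDH5 (2 nM) was incubated with 0.06 mM NADH and 0.2 mM pyruvate for 5 min at room temperature in Tris pH 7.4. Remaining NADH was coupled through diaphorase/resazurin, and resorufin fluorescence was read at 0 and 20 min.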
Abeta yeast res – compounds reversing amyloid beta toxicity in yeast; hit rate 0.063% among 410,000; Potency, µM (doses to about 46.1 µM), usual class: activators; yeast expressing A-beta42, growth rescue, OD600, 48 h; response scale: 0% DMSO, 100% iron-clioquinol control; further: nearly all actives have a fitted effect of over 55% in size
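Yeast growth medium received pinned compounds, then yeast cells expressing toxic A-beta were added; plates incubated at 30 C for 48 hr. Growth read as absorbance at 600 nm, normalized to DMSO and equimolar FeCl3 plus clioquinol controls.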
aSyn yeast inh – rescues yeast growth from alpha-synuclein toxicity | Potency, µM (doses to about 46.1 µM), actives largely listed as activators | hit rate 0.14% among 370,000 | Yeast expressing alpha-synuclein, growth rescue, BacTiter-Glo, 24 h; further: nearly all actives have a fitted effect of over 65% in size
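Galactose-induced alpha-syn yeast (OD600=0.02, raffinose-pregrown) + pinned cpd, 24 hr, 30 deg C; growth by BacTiter-Glo luminescence. Growth restoration scores as activation.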
Hits are given with their value; – = inactive; ? = inconclusive; · = no result given; [ ] = another dose, or the depositor's remark. Unless noted, the call rests on the fitted dose curve; in most records, active means well fitted curve in the direction sought with a large enough effect; inconclusive means small, poorly fitted or top-dose-only effect, or another doubt; inactive means no such curve, though single readings can be large; an effect the other way counts as inactive or inconclusive.

SMILES | IDH1 R132H inh | TDP43 rescue | FUS suppressor | LDHA block | Abeta yeast res | aSyn yeast inh
NS(=O)(=O)c1ccc(NC(=O)Cn2ncc3c2-c2ccccc2OC3)cc1 | – | – | – | -34 | – | –
Oc1c(Br)cc(Br)cc1CNc1cccc2cccnc12 | – | 18µM | – | – | – | ?
N#C/C(=C(/O)COC(=O)Cc1c[nH]c2ccccc12)c1nc2ccccc2[nH]1 | – | – | 35µM | – | ? | –
Oc1ccc(Cl)cc1C=NCc1ccc(Cl)cc1 | · | · | · | – | · | ·
COC1=CC(=O)c2nc(Cl)ccc2C1=O | · | 13µM | – | – | – | ?
Cc1ccc(/C=C/C(=O)c2c(C)nc3ccccn23)cc1 | – | ? | – | – | – | –
CCOC(=O)N1CCN(S(=O)(=O)c2ccc(C(=O)NNc3nc4cc(C)cc(C)c4s3)cc2)CC1 | – | 5.62µM | – | – | – | –
O=C(NCc1ccccc1)c1cc(C2CCCN(C(=O)CCCc3ccccc3)C2)on1 (stereo not given) | · | 35µM | – | – | – | –
CN(Cc1ccsc1)C(=O)c1cccc(C(=O)N(C)Cc2ccsc2)n1 | · | · | · | – | · | ·
N#Cc1ccc(-c2csc(-c3ccncc3)n2)cc1 | · | · | · | – | · | ·
O=C(c1cccnc1)N1CCN(Cc2ccccc2Br)CC1 | – | – | – | -31.5 | – | –
CCOc1ccccc1NC(=O)COC(=O)c1cc(C(=O)OC)cc([N+](=O)[O-])c1 | – | – | – | – | – | –
Clc1ccccc1Nc1ncnc2c1nc1n2CCCCC1 | – | 17.8µM | – | – | – | ·
COc1ccc(-c2nc3ccc([N+](=O)[O-])cc3[nH]2)cc1 | – | – | – | – | – | –
CCOc1ccc(NC(=O)CN(c2ccccc2OCC)S(=O)(=O)c2ccccc2)cc1 | – | – | – | – | – | ·
Clc1ccc(-c2nc3cnccn3c2Nc2ccc3c(c2)OCO3)cc1 | – | ? | ? | – | – | –
CC(=O)N1N=C(c2ccccc2)CC1c1cn(C)c2ccccc12 (stereo not given) | – | 20µM | · | – | – | –
COc1ccc(-c2csc(C(O)c3ccccc3)n2)cc1 (stereo not given) | · | ? | – | – | – | –
COc1ccc(NC(=O)CSc2nc(N)c3cc4c(nc3n2)CCCC4)c(OC)c1 | – | – | 32µM | – | – | –
O=C(c1cc2cc(F)ccc2[nH]1)N1CCCC(Nc2ccc(F)cc2)C1 (stereo not given) | – | 18µM | – | – | – | –
c1csc(-c2nc(N3CCOCC3)c3ccccc3n2)c1 | – | – | – | – | – | –
Cc1ccc(S(=O)(=O)Nc2c(C)cc([N+](=O)[O-])cc2C)cc1 | – | 14µM | · | – | – | –
O=C(COC(=O)Cc1ccc(Cl)cc1Cl)Nc1ccccc1OC(F)F | – | 20µM | – | – | – | –
CCCCNC(=O)C1(C)CCN1C(=O)c1ccc2c(c1)C(C)(C)CCC2(C)C (stereo not given) | · | – | – | – | – | –
NCCOc1ccc(OCCN)cc1 | · | · | · | – | · | ·
SMILES | IDH1 R132H inh | TDP43 rescue | FUS suppressor | LDHA block | Abeta yeast res | aSyn yeast inh
Cc1ccc(C(=O)/C=C/Nc2ccccc2C(N)=O)o1 | – | – | – | – | – | 11µM
COc1ccc(NC(=O)CC2(CC(=O)O)CCCC2)cn1 | – | 13µM | – | – | – | –
O=Cc1ccccc1-n1ccnc1 | · | · | · | – | · | ·
Cc1nc(-c2cccnc2)sc1C(=O)Nc1ccc(C(F)(F)F)cc1 | – | 11µM | – | – | – | –
COc1ccc(C(NC(=O)CNc2ccccc2C(N)=O)C2CC2)cc1 (stereo not given) | · | · | · | – | · | ·
COc1ccc(NC(=O)N(C)C[C@H]2Oc3ccc(NC(=O)Nc4ccc(C(F)(F)F)cc4)cc3C(=O)N([C@H](C)CO)C[C@@H]2C)cc1 | – | – | 35µM | – | – | –
Fc1ccc(-c2nc3ccc(Br)cn3c2Cc2cccc(F)c2)cc1 | · | – | – | – | – | –
NCCc1nnc(SCc2ccc(Cl)cc2)o1 | – | – | – | – | – | ·
CNC(=S)NNC(=O)c1ccc(=O)n(Cc2ccc(Cl)cc2Cl)c1 | – | – | – | – | – | –
Cc1ccc(/C=N/Nc2nc(C(C)(C)C)cs2)o1 | – | – | – | – | – | –
